# Measurements as given in publication PMC11062922 (Nature Chemical Biology, 2023).
# Where two headings read alike, the source gives them in different places.
# Assays:
# Set-up in all cases: species or system human, MV4-11 + K-562 + COLO205 + SK-N-BE2 + OVCAR-8
# ADCK3 = details: read-out: apparent Kd, n = 1
# CSNK1A1 = details: read-out: apparent Kd; compound concentrations: 100 nM and 1000 nM (sheet 'Samples'), CATDS: 0.108738920150242; n = 1
# CSNK1D = details: read-out: apparent Kd; compound concentrations: 100 nM and 1000 nM (sheet 'Samples'), CATDS: 0.110076630605661; n = 1
# CSNK1E = details: read-out: apparent Kd; compound concentrations: 100 nM and 1000 nM (sheet 'Samples'), CATDS: 0.12792065759961399; n = 1
# ILK = details: read-out: apparent Kd; compound concentrations: 100 nM and 1000 nM (sheet 'Samples'), CATDS: 9.4718278447494406E-2; n = 1
# LIMK1 = details: read-out: apparent Kd; compound concentrations: 100 nM and 1000 nM (sheet 'Samples'), CATDS: 4.5083762748743803E-2; n = 1
# MAP2K2 = details: read-out: apparent Kd; compound concentrations: 100 nM and 1000 nM (sheet 'Samples'), CATDS: 0.102896761563019; n = 1
# MAPK10 = details: read-out: apparent Kd; compound concentrations: 100 nM and 1000 nM (sheet 'Samples'), CATDS: 5.09024054826294E-2; n = 1
# MAPK14 = details: read-out: apparent Kd; compound concentrations: 100 nM and 1000 nM (sheet 'Samples'), CATDS: 0.11352717514973699; n = 1
# MAPK9 = details: read-out: apparent Kd; compound concentrations: 100 nM and 1000 nM (sheet 'Samples'), CATDS: 5.50671155445017E-2; n = 1
# MAPKAPK2 = details: read-out: apparent Kd; compound concentrations: 100 nM and 1000 nM (sheet 'Samples'), CATDS: 5.16854933400041E-2; n = 1
# NNT = details: read-out: apparent Kd; compound concentrations: 100 nM and 1000 nM (sheet 'Samples'), CATDS: 4.6144486459290798E-2; n = 1
# PRKAG1 = details: read-out: apparent Kd; compound concentrations: 100 nM and 1000 nM (sheet 'Samples'), CATDS: 9.6836813668462501E-2; n = 1
# VDAC3 = details: read-out: apparent Kd; compound concentrations: 100 nM and 1000 nM (sheet 'Samples'), CATDS: 4.4921279998790198E-2; n = 1
# AKT3 = details: read-out: apparent Kd; compound concentrations: 100 nM and 1000 nM (sheet 'Samples'), CATDS: 0.239087060290751; n = 1
# PIK3CB = details: read-out: apparent Kd, compound concentrations: 100 nM and 1000 nM (sheet 'Samples'), n = 1
# ARAF = details: read-out: apparent Kd; compound concentrations: 100 nM and 1000 nM (sheet 'Samples'), CATDS: 0.31382782577056201; n = 1
# AKT1 = details: read-out: apparent Kd; compound concentrations: 100 nM and 1000 nM (sheet 'Samples'), CATDS: 0.39563035574495098; n = 1
# PIK3CD = details: read-out: apparent Kd; compound concentrations:100 nM and 1000 nM (sheet 'Samples'); n = 1
# TAOK1 = details: read-out: apparent Kd; compound concentrations:100 nM and 1000 nM (sheet 'Samples'); n = 1
smiles,measurement,setting,value
Cl.Fc1ccc(-c2nc3n(c2-c2ccncc2)CCS3)cc1 [SKF-86002-A2],potency estimated from few doses,"ADCK3; compound concentrations: 100 nM and 1000 nM (sheet 'Samples'), CATDS: 0.13841841759658599",74.5 nM
same,potency estimated from few doses,CSNK1A1,113 nM
same,potency estimated from few doses,CSNK1D,110 nM
same,potency estimated from few doses,CSNK1E,84.8 nM
same,potency estimated from few doses,ILK,148 nM
same,potency estimated from few doses,LIMK1,1770 nM
same,potency estimated from few doses,MAP2K2,125 nM
same,potency estimated from few doses,MAPK10,946 nM
same,potency estimated from few doses,MAPK14,104 nM
same,potency estimated from few doses,MAPK9,681 nM
same,potency estimated from few doses,MAPKAPK2,885 nM
same,potency estimated from few doses,NNT,1550 nM
same,potency estimated from few doses,PRKAG1,141 nM
same,potency estimated from few doses,VDAC3,1810 nM
Cc1c(Cn2ccn3c(=O)nc(N4CCOCC4)cc23)cccc1C(F)(F)F [GSK2336394A],potency estimated from few doses,"ADCK3; compound concentrations: 100 nM and 1000 nM (sheet 'Samples'), CATDS: 0.28209603435573799",575 nM
same,potency estimated from few doses,AKT3,1030 nM
same,potency estimated from few doses,PIK3CB; CATDS: 0.78583542489200198,54.2 nM
N#Cc1c(C(=O)c2ccccc2)cnn1-c1ccccc1 [RO1150868-000],potency estimated from few doses,"ADCK3; compound concentrations: 100 nM and 1000 nM (sheet 'Samples'), CATDS: 0.41640381160796702",510 nM
same,potency estimated from few doses,ARAF,875 nM
same,potency estimated from few doses,PIK3CB; CATDS: 0.29308113927572399,1020 nM
FC(F)(F)c1ccc(-c2nn3ncccc3c2-c2ccnc(Nc3ccc(Cl)c(C(F)(F)F)c3)n2)cc1 [GW829350X],potency estimated from few doses,"ADCK3; compound concentrations: 100 nM and 1000 nM (sheet 'Samples'), CATDS: 0.67916876553854699",727 nM
same,potency estimated from few doses,AKT1,2350 nM
COc1cc2ncn(-c3cc(OCC4CCCCC4)c(C(N)=O)s3)c2cc1OC [GSK204559A],potency estimated from few doses,ADCK3; compound concentrations:100 nM and 1000 nM (sheet 'Samples'),1060 nM
same,potency estimated from few doses,PIK3CD,190 nM
same,potency estimated from few doses,TAOK1,1460 nM
